A selection: hits, their analogues and other compounds. The true share with any hit is near 0.51%.
Rango complex inh: prevents formation of the Rango-importin beta complex; Potency, µM (series often up to 92.2 µM); AID 540263; 340,000 tested, 0.031% active; Rango CFP/YFP FRET sensor + importin beta, 45 min; Q14974; calls by dose curve; further: nearly all actives have a fitted effect of over 15% in size
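FRET biosensor (snurportin 1 IBB flanked by EYFP and cerulean), 50 nM, with compound 5 min, then 0.125 microM importin beta in PBS, 1 mM DTT, 0.02% Tween-20, 0.1% BSA. CFP/YFP ratio read after 45 min at room temperature; pre-read flags interference.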
Integrin act MD: integrin-mediated muscular dystrophy alleviation activation | alpha7betagal myoblasts, beta-gal FDG fluorescence, 48 h | Potency, µM (doses to about 38.3 µM), most hits filed as activators | 350,000 tested, 0.064% active; further: nearly all actives have a fitted effect of over 60% in size
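alpha7betagal+/- myoblasts (passage 13, 250/well) treated 48 h at 37C with compounds at 1:260 dilution of DMSO stock. Lysed, then beta-galactosidase activity read as FDG fluorescence (ex 480/em 540) after 30 min, with pre-read for autofluorescence.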
Rango release inh: inhibition of RanGTP-driven Rango-importin beta dissociation; O95149+P62826; Biochemical FRET Rango-importin beta, RanGTP-induced dissociation; Potency, µM (highest dose often 46.1 µM); 340,000 tested, 0.071% active; AID 540253; calls by dose curve; further: nearly all actives have a fitted effect of over 45% in size
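Rango (0.1 uM)–importin beta (0.25 uM) complex; RanGTP-RCC1 trigger; 45 min RT; CFP/YFP FRET read.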
CCT chaperon mod: changes cytosolic chaperonin activity; activity change, % (test concentration not listed), hits read low; 360,000 tested, 0.3% active; AID 651819; purified chaperonin ATPase assay, HTRF ADP detection, 30 min; in the data active means activity change below about -30%
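First, chaperonin was dispensed at 40 nM or 20 nM final depending on batch activity. Next, compounds were pinned at 76 uM and ATP added at 10 uM. After 30 min at 37 °C, ADP detection reagents ran 30 min at ambient temperature.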
MmCpn inh: inhibitors of Methanococcus maripaludis chaperonin TRiC (MmCpn); Potency, µM (doses to about 76.9 µM), usual class: inhibitors; purified Mm-Cpn ATPase, ADP Transcreener TR-FRET; 330,000 tested, 0.031% active; AID 504842; further: nearly all actives have a fitted effect of over 80% in size
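ATP (10 uM final) was added to archaeal chaperonin (25 nM final) after 10 min exposure to test compound at 37°C; after 30 min further incubation, ADP was detected by competitive TR-FRET.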
Hits are given with their value; 0 = inactive; ? = inconclusive; - = not tested or not shown. Unless noted, the call rests on the fitted dose curve; in most records, active means well fitted curve in the direction sought with a large enough effect; inconclusive means small, poorly fitted or top-dose-only effect, or another doubt; inactive means no such curve, though single readings can be large; an effect the other way counts as inactive or inconclusive.

SMILES | Rango complex inh | Integrin act MD | Rango release inh | CCT chaperon mod | MmCpn inh
CCN(CC)S(=O)(=O)c1cccc(NC(=O)CNc2cccc(S(=O)(=O)N3CCCC3)c2)c1 | 0 | 0 | 0 | 0 | 0
COc1ccc(CNC(=O)CC2C[C@H](C(=O)N(C(C)C)C(C)C)[C@@]3(C)c4[nH]c5ccccc5c4CCN3C2=O)cc1OC (stereo partly drawn) | 0 | 0 | 0 | -47 | 0
Cc1ccc(NC(=O)CCN2C(=O)C3CCCCC3C2=O)cc1[N+](=O)[O-] (stereo not drawn) | 0 | 0 | 0 | -52.7 | 0
COc1cc(/C=C(\C#N)C(N)=O)ccc1OCc1c(C)no[n+]1[O-] | 0 | 0 | 0 | 0 | 0
Cc1nnc(SCC(=O)NC23CC4CC(CC(C4)C2)C3)n(N)c1=O | 0 | 0 | 0 | -41.8 | 0
CCCCN(C)c1c(C)nc2ccc(C(=O)N(CC)CCN(C)C)cn12 | - | - | - | 0 | -
CCc1ccc2c(c1)C(c1ccncc1)=NNC(c1ccccc1)=N2 | 0 | 0 | 0 | 0 | 0
Oc1ccc(-c2n[nH]c(C(F)(F)F)c2-c2ccccc2)c(O)c1 | 0 | 0 | 0 | 0 | 0
CC1(CCc2ccccc2)NC(=O)N(CC(=O)Nc2c(F)cccc2F)C1=O (stereo not drawn) | 0 | 0 | 0 | -51 | 0
Cc1ccc(NC(=O)C2(C)CCN2C(=O)C2CCCCC2)cc1C (stereo not drawn) | - | - | - | 0 | -
Cc1nn(C)c(Cl)c1S(=O)(=O)N[C@@H](c1ccccc1)[C@]1(C)C[C@H]1[C@@H](C)C(=O)Nc1ccc2ccccc2c1 | 0 | 0 | 0 | -70 | 0
N#CC(C#N)=c1ccc2c(c1)N1C3=C(CCCC3)CC3CCCCC31N=2 (stereo not drawn) | 0 | 0 | 0 | 0 | 0
CCOc1ccc(NC(=S)c2ccc3ccccc3n2)cc1 | 0 | 0 | 0 | -30.0 | 0
CC(=O)Oc1ccccc1/C=C/c1nc2ccccc2c(=O)o1 | 0 | 0 | 0 | 0 | 0
N#C/C(C(N)=O)=c1/ccc2c(c1)N1C3=C(CCCC3)CC3CCCCC31N=2 (stereo not drawn) | 0 | 0 | 0 | -37 | 0
CCOC(=O)Cn1nnnc1CN(Cc1cccs1)Cc1cc2cc(C)ccc2[nH]c1=O | 0 | 0 | 0 | -31 | 0
COc1ccc(OC)c(C(O)c2ncc(-c3cccc4ccccc34)[nH]2)c1 (stereo not drawn) | - | - | - | 0 | -
Cn1ccc2c(-c3ccc(C(=O)O)cc3)cc3c(c21)C1CCC3O1 (stereo not drawn) | - | - | - | 0 | -
OC[C@H]1O[C@@H](c2nc3ccc(-c4nc(-c5cccs5)no4)cc3[nH]2)C[C@@H]1O | - | - | - | 0 | -
Cc1c(N=C2Nc3cccc4cccc2c34)c(=O)n(-c2ccccc2)n1C | ? | 0 | 2.59µM | 0 | 0
CCOc1ccc(NC(=O)CN(C)C(=O)CCNC(=O)c2ccccc2Cl)cc1OCC | 0 | 0 | 0 | -44 | 0
CC1(C(=O)NS(=O)(=O)c2ccc(Br)cc2)CCN1C(=O)CCc1cccs1 (stereo not drawn) | - | - | - | 0 | -
CN(C)S(=O)(=O)c1ccc(N2CCCC2)c(C(=O)NNC(=O)c2ccc(F)cc2)c1 | 0 | 0 | ? | -60.7 | 0
N#Cc1c(NC(=O)C2CC(c3ccccc3Cl)=NO2)sc2c1CCC2 (stereo not drawn) | 0 | 0 | 0 | -92.4 | 0
COc1cccc(C(O)c2nc(-c3ccc(Cl)cc3)cs2)c1 (stereo not drawn) | - | - | - | 0 | -
SMILES | Rango complex inh | Integrin act MD | Rango release inh | CCT chaperon mod | MmCpn inh
O=C(Cn1cc2c(n1)CCCC2)NCCCN1CCN(Cc2ccccc2)CC1 | 0 | 0 | 0 | 0 | 0
COc1cccc(NC(=O)N(C)C[C@H]2Oc3ncc(Br)cc3C(=O)N([C@H](C)CO)C[C@H]2C)c1 | - | 0 | - | 0 | -
CCn1c(=O)c(CCC(=O)N2CCN(c3ccccn3)CC2)c(C)c2c(C)nn(-c3cccc(C)c3)c21 | 0 | 0 | 0 | -35 | 0
Cc1cccn2c(=O)c3cc(C#N)c(=N)n(CCN4CCOCC4)c3nc12 | ? | 0 | 8.2µM | 0 | 0
COc1cccc(C(=O)Nc2c(C)n[nH]c2C)c1 | ? | 0 | 0 | -75 | 0
C[C@H]1CN([C@@H](C)CO)C(=O)CCCn2nncc2CO[C@@H]1CN(C)Cc1ccncc1 | - | 0 | - | 0 | -
S=C(SSC(=S)N1CCOCC1)N1CCOCC1 | - | - | - | 0 | -
Cc1ccc(C(=O)NNC(=O)c2cccc(S(=O)(=O)N3CCN(c4ccccc4)CC3)c2)cc1 | 0 | 0 | 0 | -48.0 | 0

Source: PubChem BioAssay (National Center for Advancing Translational Sciences (NCATS))
